Screening data as filed in PubChem BioAssay.
HT1080NT lethal: kills 2HG-producing HT-1080-NT fibrosarcoma cells. HT-1080-NT fibrosarcoma viability, CellTiter-Glo ATP luminescence, 48 h. Potency, µM (series often up to 46.1 µM), inactives show at the top dose activity, negative = less viability, hits mostly cytotoxic. 360,000 tested, 1.6% active;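 note: NT is the 2HG producing partner of a matched IDH1 knockdown line; potency is the fitted concentration of half-maximal effect; 0% = DMSO-treated cells and -100% = media-only wells without cells; nearly all actives have a fitted effect of over 55% in size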
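Compounds were tested in concentration-response format on HT-1080-NT cells for 48 hours at 37 degrees C. Cell viability came from CellTiter-Glo luminescence; curves were classified by r2, response magnitude and activity.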
HT1080 IDH1KD tx: toxicity to HT-1080 IDH1 knockdown cells (counter line); HT-1080 IDH1 knockdown viability, ATP luminescence, 48 h; Potency, µM (doses to about 46.1 µM), inactives show top-dose activity, negative = toxicity, most hits filed as cytotoxic; 360,000 tested, 2% active; AID 686971;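 note: potency is the fitted concentration of half-maximal effect; 0% = DMSO wells and -100% = cell-free medium wells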
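Cytotoxicity counter-line: IDH1KD HT-1080, 48 h, CellTiter-Glo. Curves classed by r2, magnitude and activity.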
TDP1 cell CPT: DT40-hTDP1 cell growth loss with CPT; chicken DT40 Tdp1-/-;hTDP1 cells + 20 nM CPT, ATP luminescence, 48 h; Potency, µM (titrated, usually from 46.2 µM), inactives show at the highest dose activity change, negative = growth inhibition, hits mostly inhibitors; 420,000 tested, 12% active; AID 686979; note: potency is the fitted concentration of half-maximal effect; nearly all actives have a fitted effect of over 55% in size
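Cell growth measured by CellTiter-Glo luminescence after a minimum 48 h, 37 C compound exposure with 20 nM CPT in Tdp1-knockout DT40 cells stably expressing hTDP1, seeded 400/well; qHTS titration format.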
DT40 TDP1 no CPT: qHTS for Inhibitors of human tyrosyl-DNA phosphodiesterase 1 (TDP1): qHTS in cells in absence of CPT | AID 686978, 2013 | DT40 Tdp1-/- hTDP1 cells, no CPT, ATP luminescence, 48 h | 420,000 tested, 15% active | Potency, µM (highest dose often 46.2 µM), for inactives: at the top dose activity change, negative = growth inhibition, actives largely listed as inhibitors; note: potency is the fitted concentration of half-maximal effect; nearly all actives have a fitted effect of over 55% in size
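Camptothecin absent (DMSO only). Human TDP1-complemented DT40 knockout cells, 400 cells/well, 37 °C for minimum 48 hr; ATP measured via CellTiter-Glo, 30 min dark incubation, luminescence.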
IL-1B inflam inh: inflammasome signaling inhibition, IL-1 beta readout. AID 743279. activity change, % at 57.5 µM. 360,000 tested, 4.7% active. THP-1 LPS/ATP IL-1B secretion, AlphaLISA, 16 h; stronger effect = lower value; in the data active = activity change below about -50%; inconclusive = mostly about -30% to -49%
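THP-1 cells pretreated 1 hr with compounds (up to 57.5 uM final), then stimulated with LPS (250 ng/mL final) plus ATP (1.25 mM final); secreted IL-1B measured by AlphaLISA after 16 hr, decreased signal indicating inhibition.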
ELG1 DNA repair: blocks ELG1-dependent DNA repair in HEK293T cells | HEK293T ELG1-luciferase reporter, luminescence, 16 h; DNA damage induced by 5-fluorouridine | Potency, µM (series often up to 46.1 µM), without a hit: at the top dose activity change, negative = inhibition, most hits filed as inhibitors | 330,000 tested, 2.3% active; note: potency is the fitted concentration of half-maximal effect; nearly all actives have a fitted effect of over 55% in size
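HEK293T cells expressing luciferase-tagged ELG1 (2,000/well) received 5-Fluorouridine plus compound or DMSO for 16 hr at 37 °C. Luciferase was read by ONE-Glo luminescence after 30 min at room temperature.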
Numbers without * were called inactive; ? = inconclusive; nt = no result shown; [ ] = dose if it differs, or a comment. This is a sample that favours compounds with a hit; in the whole collection about 19% have one here. Unless noted, calls come from the whole dose curve; as a rule, active = well fitted curve in the direction sought with a large enough effect; inconclusive = small, poorly fitted or top-dose-only effect, or another doubt; inactive = no such curve, though single readings can be large; an effect the other way counts as inactive or inconclusive. Unless noted, % is set by controls: 0 for no effect and ±100 for the full control effect.

SMILES	HT1080NT lethal	HT1080 IDH1KD tx	TDP1 cell CPT	DT40 TDP1 no CPT	IL-1B inflam inh	ELG1 DNA repair
CCCCN(C(=O)c1ccc(N2CCCC2=O)cc1)c1c(N)n(CCC)c(=O)[nH]c1=O	2.2%	0.0%	-15.4%	6.51µM*	-11.1	6.8%
COc1ccc2c(c1)Cc1c-2cc(Br)c(N)c1Br	3.4%	1.2%	-12.9%	?	20.5	nt
CCOC(=O)c1c(S(=O)(=O)N2CCc3ccccc32)c(C)n(C)c1C	-6.6%	-4.1%	23.1µM*	?	12.9	8.0%
Cc1ccc(NC(=O)CN2C(=O)NC(C)(c3ccc(Cl)cc3)C2=O)cc1S(=O)(=O)N1CCOCC1 (stereo not given)	?	13µM*	20.6µM*	18.4µM*	-5.1	?
CCCCCCSc1cc(-c2nc3cc(C)ccn3c2NC2CCCCC2)ccc1OC	1.1%	6.4%	?	16.4µM*	-21.2	?
COc1ccc(/C=C2\SC(=S)N(CCCCCC(=O)Nc3cc(C)on3)C2=O)cc1OC	-3.6%	5.0%	-18.2%	-28.2%	-1.0	0.7%
CC(CC(=O)Nc1ccncc1)c1ccccc1 (stereo not given)	-0.8%	9.1%	-19.6%	?	-0.8	?
CCc1ccccc1NC(=O)C1CCN(C(=O)N2CCOc3ccccc32)CC1	8.3%	-1.8%	?	20.6µM*	8.8	-0.6%
Cc1[nH]c2ccccc2c1/C=N/NC(N)=S	7.4%	23.0%	-5.4%	6.6%	-17.6	1.4%
CCOC(=O)C1CCCN(S(=O)(=O)c2csc(C(N)=O)c2)C1 (stereo not given)	nt	nt	?	14.6µM*	nt	nt
CCN1CCN(c2oc(/C=C/c3ccccc3)nc2C#N)CC1	10.2%	-1.9%	-25.8%	-27.6%	0.0	10.2%
CCCCNC(=O)C[C@@H]1C[C@@]2(C(=O)OCC)CCC=C2N(Cc2ccccc2)C1=O	2.4%	16.0%	-29.5%	-28.6%	2.3	nt
O=c1[nH]c2ccccc2c(O)c1SCCO	14.5%	20.2%	12.2%	-1.3%	7.6	2.0%
CC(C)CC1NC(=O)c2cccnc2-n2c1nc1cc(F)ccc1c2=O (stereo not given)	1.4%	8.0%	-23.2%	-6.4%	18.4	nt
COC(=O)c1cc(=O)n(Cc2cccs2)c(=Nc2ccccc2)s1	-22.1%	-5.4%	-12.0%	-27.1%	-1.2	?
Cc1ccc(N=c2oc3cc(O)ccc3cc2C(N)=O)cc1	?	?	8.2µM*	7.31µM*	?	?
CCn1c(SCC(=O)N=Nc2c(O)[nH]c3ccccc23)nnc1-c1ccc(C(C)(C)C)cc1	nt	nt	nt	nt	nt	15.8%
COCCNc1nc(NCc2ccc(C)cc2C)c2sccc2n1	-11.3%	-29.2%	14.6µM*	14.6µM*	2.4	nt
O=C(Nc1cccnc1Cl)c1cnn2c1NC(=C1CC1)C=C2C(F)F	nt	nt	?	8.91µM*	nt	nt
CC1=C(C)CS(=O)N(c2ccc(S(N)(=O)=O)cc2)C1 (stereo not given)	-24.1%	-5.8%	13µM*	23.1µM*	-92.9*	-7.5%
Cc1nc(C)c(C(=O)OC(C)C(=O)Nc2ccc(F)cc2)s1 (stereo not given)	-0.3%	1.8%	?	?	31.6	-15.9%
COc1ccc(OCCCC(=O)OCC(=O)N2CCN(S(=O)(=O)c3ccc(C)cc3C)CC2)cc1	10.4%	-0.1%	-17.9%	?	12.5	nt
O=C(CCN1C(=O)CC1c1ccco1)N1CCOCC1 (stereo not given)	?	-1.3%	3.2%	-5.9%	16.1	nt
COc1cc(OC)cc(-n2c(=O)c3ccccc3n(CC(=O)NCCc3ccc(OC)c(OC)c3)c2=O)c1	nt	nt	-11.8%	-26.5%	nt	nt
COc1cc(/C=N\NC(C)=O)ccc1OC/C=C/c1ccccc1	-29.6%	?	-12.5%	-10.0%	-1.1	16.4µM*
SMILES	HT1080NT lethal	HT1080 IDH1KD tx	TDP1 cell CPT	DT40 TDP1 no CPT	IL-1B inflam inh	ELG1 DNA repair
COc1ccc(NC(=O)CN(C)C(=O)c2cc(-c3ccccc3)nc3ccccc23)cc1	-7.8%	-1.4%	?	14.6µM*	?	?
O=C(NCc1cccc(Cl)c1)c1cccnc1	-4.4%	9.6%	-20.1%	-11.3%	14.9	8.8%
CCCN1Cc2cccc(C(=O)NCCc3ccccc3)c2C1=O	12.3%	-0.3%	?	-16.9%	-3.1	7.2%
O=C(CCC1CCCC1)NCCS(=O)(=O)N1CCN(c2ccccc2)CC1	-2.5%	-1.4%	-18.2%	-8.3%	-11.0	-4.4%
O=C(c1c(F)cccc1Cl)N(Cc1ccco1)C1CCS(=O)(=O)C1 (stereo not given)	4.1%	2.3%	-10.4%	4.1%	9.5	nt
COc1ccc(C2C=C(c3ccc(Cl)cc3)Nc3nc(-c4ccc(Cl)cc4)nn32)cc1 (stereo not given)	nt	nt	8.2µM*	4.61µM*	nt	nt
CC1=C(C(=O)N(C(C)C)C(C)C)CC(CC(=O)NCCCCc2ccccc2)C(=O)N1Cc1ccccc1 (stereo not given)	2.1%	-11.3%	?	23.1µM*	0.0	nt
CN(C)S(=O)(=O)c1ccc(C(=O)Nc2nc(-c3cc4ccccc4o3)cs2)cc1	?	?	10.3µM*	2.91µM*	-1.2	15.8%
Cc1ccc(-c2cc(-c3ccc(F)cc3)c(C#N)c(N)n2)o1	-17.0%	?	?	?	0.8	0.0%
CC1=NN(C(N)=S)C(=O)C1N=Nc1ccc(F)cc1 (stereo not given)	-5.6%	0.9%	-24.4%	?	-7.6	?
CCOC(=O)c1cc(-c2ccccc2)n(CCC(=O)NCCc2ccc(C)cc2)c1C	nt	nt	14.6µM*	8.2µM*	nt	nt
